# Active and inactive are the calls of the source.
# Experiments:
# Albumin (Bos taurus) = Albumin (Bos taurus) (UniProt P02769); test: compounds binding labelled BSA control protein – biochemical, small-molecule microarray, Alexa647 label, 635/667 nm fluorescence, artefact control for SMM control protein annotation, profiling panel (AID 1118); conditions: BSA-A647 binding, fluorescence 635 nm, higher = more signal;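 also: score merges 667 nm emission intensity and signal-to-noise per printed compound spot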
# [1] = probe aXIP binding to arrayed compounds – biochemical, NeuroSMM set, 635/667 nm fluorescence, primary screen (AID 1119); conditions: small-molecule microarray, higher = more signal, called active from +8 up or from −8 down;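 also: probe is the protein aXip251-270 applied at 1 µg/mL to compound-printed slides; binding of probe to printed compounds measured as 667 nm fluorescence plus signal to noise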
# [2] = probe aNOTCH3 binding on compound microarray – biochemical, small-molecule microarray, 635/667 nm fluorescence, primary screen (AID 1120); conditions: higher = more signal;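 also: probe is a biotin-tagged antibody raised against NOTCH3 rather than NOTCH3 protein; score merges spot fluorescence near 667 nm with spot signal to noise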
# [3] = probe aNOTCH2 binding on compound microarray – biochemical, small-molecule microarray, 635/667 nm fluorescence, primary screen (AID 1121); conditions: higher = more signal;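 also: score merges feature fluorescence read at 667 nm with its signal to noise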
# [4] = biological target: Carbonic anhydrase 2 (Homo sapiens) (UniProt P00918); test: compounds binding carbonic anhydrase 2 – biochemical, small-molecule microarray, Alexa647-labelled CAII, profiling panel (AID 1122); conditions: CAII-A647 binding fluorescence, higher = more signal
# [5] = COS7 lysate on small-molecule microarray, probe aHis, 635 nm (AID 1123); conditions: COS7 cell lysate, fluorescence, higher = more signal;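 also: z-score combines 667nm fluorescence intensity with signal-to-noise per printed compound spot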
# [6] = probe aLAP1 signal on lysate-treated microarray – cell lysate, small-molecule microarray, COS7 lysate, primary screen (AID 1124); conditions: probe aLAP1, fluorescence, higher = more signal;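 also: lysate comes from COS7 cells expressing LAP1 and is applied at 0.3 µg/mL; score merges spot fluorescence near 667 nm with signal-to-noise over triplicate slides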
# Sam68 (KHDRBS1) = test: compounds binding KHDRBS1 protein – biochemical, small-molecule microarray, 635 nm fluorescence, primary screen (AID 1125); conditions: higher = more signal;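 also: score merges 667 nm channel intensity with signal to noise over triplicate slides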
# [7] = system: Chordin-like protein 2 (CHRDL2); test: compounds binding chordin-like 2 – biochemical, small-molecule microarray, 635 nm fluorescence, primary screen (AID 1126); conditions: fluorescence 635 nm, higher = more signal;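 also: printed compound slides probed with Chrdl2 protein at 4 µg/mL for 1 h at 4 C; score merges 667 nm emission intensity with signal to noise over three replicate slides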
# [8] = biological target: Concanavalin-A (Canavalia ensiformis) (UniProt P02866); test: compounds binding concanavalin A lectin – biochemical, small-molecule microarray, Alexa647 label, 635 nm, artefact control for SMM control protein annotation, primary screen (AID 1127); conditions: ConA-A647 binding fluorescence, higher = more signal;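 also: z combines 667 nm emission intensity with signal-to-noise across three replicate slides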
# Chain of Concanavalin-A (Canavalia ensiformis) (P02866 whole entry, looked up): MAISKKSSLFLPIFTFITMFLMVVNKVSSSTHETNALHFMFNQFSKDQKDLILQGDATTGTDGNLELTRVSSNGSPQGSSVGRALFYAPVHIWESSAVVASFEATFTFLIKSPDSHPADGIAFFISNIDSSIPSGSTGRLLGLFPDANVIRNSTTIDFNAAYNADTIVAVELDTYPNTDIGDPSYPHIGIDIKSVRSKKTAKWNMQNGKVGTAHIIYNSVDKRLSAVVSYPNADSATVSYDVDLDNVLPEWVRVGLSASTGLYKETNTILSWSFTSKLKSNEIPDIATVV
# Chain of Albumin (Bos taurus) (P02769 whole entry, looked up): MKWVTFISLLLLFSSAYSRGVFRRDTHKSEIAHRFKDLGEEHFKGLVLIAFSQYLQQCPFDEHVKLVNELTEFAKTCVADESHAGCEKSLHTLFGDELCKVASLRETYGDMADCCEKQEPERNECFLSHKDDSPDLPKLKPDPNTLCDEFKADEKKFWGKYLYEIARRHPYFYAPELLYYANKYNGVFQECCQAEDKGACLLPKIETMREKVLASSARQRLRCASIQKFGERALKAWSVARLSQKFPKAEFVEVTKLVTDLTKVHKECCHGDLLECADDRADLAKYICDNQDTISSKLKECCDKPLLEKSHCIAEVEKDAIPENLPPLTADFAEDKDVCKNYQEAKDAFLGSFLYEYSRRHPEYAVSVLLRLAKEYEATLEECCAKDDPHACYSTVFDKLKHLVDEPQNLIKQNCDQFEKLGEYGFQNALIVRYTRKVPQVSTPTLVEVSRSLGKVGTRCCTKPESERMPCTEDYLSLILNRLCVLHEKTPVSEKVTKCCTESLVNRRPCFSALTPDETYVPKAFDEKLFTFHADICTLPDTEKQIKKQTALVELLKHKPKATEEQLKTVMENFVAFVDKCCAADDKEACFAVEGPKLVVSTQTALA
SMILES,composite z-score (Albumin (Bos taurus)),composite Z-score [1],composite z-score [2],composite z-score [3],composite z-score [4],composite z-score [5],composite z-score [6],composite z-score (Sam68 (KHDRBS1)),composite z-score [7],composite z-score [8]
C=CC[C@]1(C(=O)O)N=C(c2ccc(OCCCO)cc2)O[C@H]1c1ccccc1CN=[N+]=[N-],0.659,0.168 (inactive),-0.0447,-0.157,0.876,1.23,-0.201,-0.103,0.0037,0.0681
C=CC[C@@]1(C(=O)OC)N=C(c2ccc(OCCCO)cc2)O[C@@H]1c1ccccc1CN=[N+]=[N-],-0.13,-0.169 (inactive),0.0419,-0.102,0.586,1.48,-0.11,0.38,0.373,0.518
CC(=O)n1cc(C(O)C2C=CC3C(=O)N(c4ccccc4)C(=O)C3N2Nc2ccc(C#N)cc2)c2ccccc21 (stereo not given),0.938,-0.187 (inactive),0.307,0.0753,0.798,2.7,0.53,1.31,-0.776,0.876
COC(=O)[C@@]1(Cc2ccccc2)[C@H]2c3cc(C(=O)N(C)C)n(Cc4ccccc4)c3C[C@H]2CN1C(=O)c1ccccc1,0.75,0.047 (inactive),0.184,-0.0895,0.749,1.41,-0.469,-0.0506,-0.539,0.919
COC(=O)[C@@]1(Cc2ccc(OC)cc2)[C@H]2c3cc(C(=O)N4CCCC4)n(CCc4ccccn4)c3C[C@H]2CN1C(=O)c1ccccc1,0.348,0.868 (inactive),0.268,0.0746,0.862,3.52,0.425,-0.724,-0.236,0.949
Cc1ccc(S[C@]2(C(=O)NCC(C)C)CC(=O)N(Cc3ccccc3)[C@@H]2c2ccc(CO)cc2)cc1,0.397,0.941 (inactive),-0.406,0.0196,0.748,1.78,0.984,-0.0273,-2.02,-1.1
C=CCC(OC(C)=O)[C@@H]1[C@@H](N(Cc2cc3ccccc3o2)C(=O)c2ccc(-c3ccccc3)cc2)c2cc(OCCCO)ccc2N1C(=O)Cc1ccc2ccccc2c1 (stereo not given in full),-0.0043,-0.12 (inactive),-0.0716,-0.166,-0.127,0.466,0.255,-0.156,0.213,-0.136
O=C1O[C@@H](c2ccccc2)[C@@H](c2ccccc2)N2[C@@H](c3ccc(O)cc3)[C@]3(C(=O)Nc4ccccc43)[C@@H](C(=O)NC[C@H](O)c3ccccc3)[C@H]12,0.726,0.0895 (inactive),-0.242,-0.0885,0.699,1.66,-0.238,0.607,0.458,0.442
